Compound activity: PubChem BioAssay, National Center for Advancing Translational Sciences (NCATS)
RORgamma inh: blocks mouse ROR gamma transcriptional activity | AID 2551 | Drosophila S2 Gal4-RORgamma UAS-luciferase reporter, 20 h | 310,000 compounds, 5.4% hits | Potency, µM (highest dose often 53.6 µM), hits mostly inhibitors | P51450; further: nearly all actives have a fitted effect of over 60% in size
Target sequence (P51450 whole entry, looked up, the tested form may be a part): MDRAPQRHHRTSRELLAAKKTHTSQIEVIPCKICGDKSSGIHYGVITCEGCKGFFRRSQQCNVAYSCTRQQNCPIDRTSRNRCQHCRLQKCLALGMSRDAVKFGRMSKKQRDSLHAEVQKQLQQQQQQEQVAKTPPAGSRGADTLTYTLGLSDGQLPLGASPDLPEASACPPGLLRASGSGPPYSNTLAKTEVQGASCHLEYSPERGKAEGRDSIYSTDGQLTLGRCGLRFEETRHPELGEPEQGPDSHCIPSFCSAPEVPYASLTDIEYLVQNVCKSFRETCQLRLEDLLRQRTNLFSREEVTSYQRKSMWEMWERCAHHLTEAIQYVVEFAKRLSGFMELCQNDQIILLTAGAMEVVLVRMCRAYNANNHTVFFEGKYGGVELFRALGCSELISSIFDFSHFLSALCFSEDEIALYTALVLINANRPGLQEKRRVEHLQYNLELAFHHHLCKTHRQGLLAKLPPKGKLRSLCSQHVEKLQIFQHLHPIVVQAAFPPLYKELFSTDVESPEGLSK
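A Gal4/UAS one-hybrid system in insect cells: metallothionein-promoter Gal4–ROR gamma fusion plus Photinus luciferase reporter. Copper sulfate 700 uM final, 20 hr ambient incubation, luminescent detection after 10 min with reagent.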
TDP1 cell noCPT: qHTS for Inhibitors of human tyrosyl-DNA phosphodiesterase 1 (TDP1): qHTS in cells in absence of CPT; DT40 Tdp1-/- hTDP1 cells, no CPT, ATP luminescence, 48 h; Potency, µM (top dose mostly 46.2 µM), most hits filed as inhibitors; 420,000 compounds, 15% hits; AID 686978, 2013; further: nearly all actives have a fitted effect of over 55% in size
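Growth of hTDP1-complemented DT40 Tdp1-knockout cells is measured by ATP luminescence after at least 48 hr compound exposure at 37 °C, with DMSO substituting for the 20 nM CPT used in the parallel screen.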
IL-1B inflam inh: inflammasome signaling inhibition, IL-1 beta readout; THP-1 LPS/ATP IL-1B secretion, AlphaLISA, 16 h; hits give low values; activity change, % at 57.5 µM; 360,000 compounds, 4.7% hits; in the data active means activity change below about -50%; inconclusive means mostly about -30% to -49%
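THP-1 cells pretreated 1 hr with compounds (up to 57.5 uM final), then stimulated with LPS (250 ng/mL final) plus ATP (1.25 mM final); secreted IL-1B measured by AlphaLISA after 16 hr, decreased signal indicating inhibition.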
Gal4-VP16 FLuc: counter-screen for ROR gamma inhibitors: Gal4-VP16 reporter; Drosophila S2 Gal4-VP16 UAS-luciferase, luminescence, 20 h; Potency, µM (series often up to 53.6 µM), hits mostly inhibitors; 310,000 compounds, 3.5% hits; AID 2546;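 further: Gal4-VP16 expression switched on by copper sulfate through the metallothionein promoter; nearly all actives have a fitted effect of over 50% in size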
ELG1 DNA repair: ELG1-dependent DNA repair inhibition. HEK293T ELG1-luciferase reporter, luminescence, 16 h; DNA damage induced by 5-fluorouridine. Potency, µM (doses to about 46.1 µM), hits mostly inhibitors. 330,000 compounds, 2.3% hits; further: nearly all actives have a fitted effect of over 55% in size
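Luminescence from the luciferase reporter, measured 30 min after ONE-Glo reagent at room temperature, was the read-out. Beforehand, 2,000 cells per well were exposed for 16 hr at 37 °C to 5-fluorouridine together with compound or vehicle.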
TDP1 cell CPT: DT40-hTDP1 cell growth loss with CPT | AID 686979 | 420,000 compounds, 12% hits | Potency, µM (doses to about 46.2 µM), hits mostly inhibitors | chicken DT40 Tdp1-/-;hTDP1 cells + 20 nM CPT, ATP luminescence, 48 h; further: nearly all actives have a fitted effect of over 55% in size
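Chicken DT40 Tdp1-/- cells stably complemented with human TDP1 were seeded at 400 cells/well in medium containing 20 nM camptothecin, exposed to pin-transferred compounds, and grown at 37 °C for at least 48 hr. Viability was read as ATP luminescence.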
Numbers stand for hits; . = inactive; ? = inconclusive; / = no result shown; [ ] = dose if it differs, or a comment. An excerpt weighted towards active compounds, which were near 21% of everything screened. Unless noted, the call rests on the fitted dose curve; in most records, active means well fitted curve in the direction sought with a large enough effect; inconclusive means small, poorly fitted or top-dose-only effect, or another doubt; inactive means no such curve, though single readings can be large; an effect the other way counts as inactive or inconclusive.

SMILES | RORgamma inh | TDP1 cell noCPT | IL-1B inflam inh | Gal4-VP16 FLuc | ELG1 DNA repair | TDP1 cell CPT
CC(NCc1cccnc1)c1ccccc1 (stereo not given) | . | . | . | . | . | .
COCCCNC(=O)Cn1c(=O)n(-c2cccc(C)c2)c(=O)c2c1c1cc(C)ccc1n2C | / | ? | / | / | / | .
Cc1cc([N+](=O)[O-])ccc1P(=O)(O)c1ccc([N+](=O)[O-])cc1C | / | . | . | / | / | .
CCOC(=O)C1CCCN(C(=O)C(CCSC)NC(=O)COc2ccccc2)C1 (stereo not given) | / | . | . | / | . | .
CCOc1ccc(CN2CCC(n3nccc3NC(=O)c3ccccc3OC)CC2)cc1 | . | ? | . | . | . | 16µM
CCCS(=O)(=O)c1c(S(=O)(=O)CCC)c2c3ccccc3ccn2c1C(=O)OC | ? | 26µM | ? | . | ? | ?
CC(=O)c1ccc(S(=O)(=O)N(C)CCCC(=O)N2CCN(c3ncccn3)CC2)cc1 | / | ? | . | / | . | .
COc1ccc(CNC(=O)Cn2nc(C)c3nn(-c4ccc(Cl)cc4)c(C)c3c2=O)cc1 | / | . | / | / | / | .
CCOc1cc(OCC)cc(C(=O)N2CCC[C@@H]2C(=O)N2CCC[C@@H]2C(=O)NCc2ccccc2Cl)c1 | / | . | . | / | / | .
COc1ccc(S(=O)(=O)N2CCOCC2)cc1C(=O)Nc1ccc(N2CCCCCC2)cc1 | / | 18.4µM | . | / | / | 18.4µM
Fc1ccc(CCNC(=S)Nc2ccc(F)cc2)cc1 | 1µM | 18µM | . | 0.89µM | ? | ?
Cc1ccccc1-c1n[nH]c(=S)o1 | . | . | . | . | . | .
COc1cc(OC)c(NC2=CC(=O)C(=O)c3ccccc32)cc1Cl | ? | 18µM | ? | ? | ? | 12µM
COc1ccccc1CNCc1cc(Br)ccc1OC | . | 16.4µM | ? | . | ? | ?
CCOC(=O)c1sc(N2N=C(C)/C(=C\c3ccc(OCC(=O)OC)cc3)C2=O)nc1C | 8.91µM | . | . | ? | ? | .
Cn1c(=O)oc2cc(S(=O)(=O)N3CCCC(C(=O)N4CCN(c5ccc(F)cc5)CC4)C3)ccc21 (stereo not given) | / | 4.1µM | / | / | / | 7.3µM
CC(C)(C)C(=O)Nc1ccc(-c2cn3ccsc3n2)cc1 | 4.47µM | ? | . | 4.47µM | ? | 14.1µM
CCc1ccc(-n2c(Cc3ccccc3)n[nH]c2=S)cc1 | 2µM | ? | . | ? | . | ?
Cc1cc(NCc2ccccc2Cl)n2cnnc2n1 | / | 9.2µM | / | / | / | 12µM
CN(CC(=O)Nc1ccc(F)c(F)c1F)C(=O)c1ccc2c(c1)NC(=O)CS2 | / | ? | . | / | . | ?
CCOC(=O)C1CCN(Cc2ccccn2)CC1 | . | / | / | . | . | /
Cc1ccc(C(=O)C2CCNCC2)cc1 | . | . | . | ? | ? | .
CO[C@H]1[C@H](O[C@H]2O[C@@H](C)[C@@H](O[C@@H]3C[C@](C)(O)[C@H](OC(=O)CC(C)C)[C@H](C)O3)[C@@H](N(C)C)[C@@H]2O)[C@@H](CC=O)C[C@@H](C)[C@@H](O)/C=C\C=C/C[C@@H](C)OC(=O)C[C@H]1OC(C)=O | .[2.98 µM] | / | / | . | / | /
Fc1ccc(NC(=S)Nc2ccc(Br)cc2)cc1 | ? | 9.2µM | -92.8 | ? | . | 8.2µM
O=C(Nc1ccncc1)C1CC(=O)N(Cc2ccccc2)C1 (stereo not given) | / | . | . | / | / | .
SMILES | RORgamma inh | TDP1 cell noCPT | IL-1B inflam inh | Gal4-VP16 FLuc | ELG1 DNA repair | TDP1 cell CPT
CCCc1[nH]nc2c1C(c1ccoc1)C(C#N)=C(N)O2 (stereo not given) | ? | ? | -80.1 | . | . | ?
C=CCN(c1nc(C)c(Br)c(OC)n1)S(=O)(=O)c1ccc(C)cc1 | . | . | . | . | . | .
Cc1cc(C)c2c(n1)sc1c(=O)n(-c3cc(Cl)ccc3C)nnc12 | / | ? | / | / | / | .
CCOc1ccc(-c2cc(CCCC(=O)NCCc3ccc(Cl)cc3)no2)cc1 | / | . | / | / | / | ?
CCOc1ccccc1NC(=S)NC(=O)c1ccco1 | / | . | . | / | . | .
COCCN(Cc1cc2cc3c(cc2nc1Cl)OCO3)C(=O)Nc1ccc(F)cc1 | ? | 11µM | -71 | .[0.365 µM] | ? | 16µM
O=C(NCc1cccnc1)c1cc(C2CCCN(S(=O)(=O)c3cccc4cccnc34)C2)on1 (stereo not given) | / | 21µM | . | / | / | 23µM
CC(=O)N(Cc1ccco1)C1(C(=O)NC2CCCCC2)CCCCC1 | . | ? | . | . | . | ?
O=C(Nc1ccccc1)c1cc(C2CCCCN2S(=O)(=O)c2ccccc2)on1 (stereo not given) | / | ? | . | / | / | ?
COc1cccc(-c2ocnc2C(=O)Nc2ccc(N3CCOCC3)cc2N2CCOCC2)c1 | . | ? | . | . | 18µM | ?
Cc1cc(C(=O)Nc2ccccc2-c2nc(CNC(=O)c3cscn3)c(C)o2)c(C)o1 | / | . | / | / | / | .[9.04 µM]
CC1CC2OC2CC1COC(=O)C1CC2OC2CC1C (stereo not given) | / | ? | . | / | / | 16µM
COC(=O)[C@@]1(Sc2ccc(C)cc2)CC(=O)N(c2ccc(Cl)cc2)[C@@H]1c1ccccc1 | / | 20.6µM | . | / | / | ?
O=C1CCCC2=C1C(c1ccco1)Nc1ccc3ccccc3c12 (stereo not given) | . | 18µM | . | . | . | 21µM
CCc1ccccc1NC(=O)c1ccc2c(O)c(S(=O)(=O)c3ccccc3)c(=O)[nH]c2c1 | / | . | / | / | / | .
O=C(c1cccc(S(=O)(=O)N2CCOCC2)c1)N1CCN(c2ncccn2)CC1 | / | . | . | / | / | .
COc1cc(OC)c(/C=C/c2ccc3ccccc3n2)c(OC)c1 | / | 0.1µM | / | / | / | 0.1µM
COC(=O)Cc1ccc(OC2(C)CCN(Cc3ccccc3)C2)cc1 (stereo not given) | / | . | . | / | / | .
O=C(OCc1ccccc1)N1CCC2CC1c1c(Cl)cccc12 (stereo not given) | / | 18µM | . | / | / | ?
Cc1nnsc1-c1onc(C)c1C(=O)Nc1cc(Cl)cc(Cl)c1 | . | . | ? | . | 16µM | ?
C[N+]1(CC(=O)c2ccc(Br)cc2)CCOCC1 | / | . | / | / | / | .
CCOc1ccc(NC(=O)Cn2cc(C(=O)c3ccccc3)c(=O)c3cc4c(cc32)OCCO4)cc1 | / | . | / | / | / | .
